# Reference: paper PMC10812921, “Transcriptional Coactivator BOB1 (OBF1, OCA-B) Modulates the Specificity of DNA Recognition by the POU-Domain Factors OCT1 and OCT2 in a Monomeric Configuration”
# What was measured:
# POU1 (OCT1 POU domain) = POU1 (OCT1 POU domain) (human, UniProt P14859 260-458); experiment: EMSA-SELEX-seq; no BOB1; 20 mM Tris-HCl pH 7.6, 140 mM NaCl, 10% glycerol, 0.5 mM EDTA, 0.05% Triton X-100, 0.1 mg/mL BSA, 0.1 mg/mL poly(dI-dC), 5 mM DTT, room temperature, 20 min; high values mean tight binding; settings: protein: recombinant; dsDNA, one strand shown
# Chain of POU1 (OCT1 POU domain) (P14859 260-458): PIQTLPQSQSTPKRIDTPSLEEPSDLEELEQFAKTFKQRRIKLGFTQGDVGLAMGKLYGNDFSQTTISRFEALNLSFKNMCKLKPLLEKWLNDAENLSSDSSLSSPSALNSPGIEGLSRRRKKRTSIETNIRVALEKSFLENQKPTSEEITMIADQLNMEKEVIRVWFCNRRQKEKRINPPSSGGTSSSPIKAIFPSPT
# Summary of the method: (§1)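 With or without 28 ng coactivator protein, 30 ng of tagged POU-domain protein was combined with 300 ng of a PCR-amplified double-stranded random 35-nt library in 20 μL Tris–HCl pH 7.6 binding buffer for 20 min at RT. The protein came from E. coli BL21 and had been purified under denaturing conditions and renatured. Four rounds of cutting complex bands from native 6% PAGE, elution and PCR amplification preceded Illumina sequencing. The binding preference figure is the percentage of sequenced 8-mers matching a motif pattern.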
# POU2 (OCT2 POU domain) = molecular target: T1, POU2 (OCT2 POU domain) (human, UniProt P09086 175-386); experiment: as above; settings: protein: recombinant; dsDNA, one strand shown
# T1 sequence: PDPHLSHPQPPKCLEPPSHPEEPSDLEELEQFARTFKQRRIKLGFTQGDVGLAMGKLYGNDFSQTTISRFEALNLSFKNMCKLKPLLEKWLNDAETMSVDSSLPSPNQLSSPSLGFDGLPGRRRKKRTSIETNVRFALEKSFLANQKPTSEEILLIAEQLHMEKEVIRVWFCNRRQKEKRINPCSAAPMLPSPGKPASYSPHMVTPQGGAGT
# Summary of the method: as §1
# [1] = molecular target: POU1 (OCT1 POU domain);BOB1 (OBF1, OCA-B) (human;human, UniProt P14859;Q16633 260-458;1-256, |); experiment: EMSA-SELEX-seq; with BOB1 (ternary complex band); 20 mM Tris-HCl pH 7.6, 140 mM NaCl, 10% glycerol, 0.5 mM EDTA, 0.05% Triton X-100, 0.1 mg/mL BSA, 0.1 mg/mL poly(dI-dC), 5 mM DTT, room temperature, 20 min; high values mean tight binding; settings: protein: recombinant;recombinant; copies: 1;1; dsDNA, one strand shown
# Summary of the method: as §1
# [2] = molecular target: T2, POU2 (OCT2 POU domain);BOB1 (OBF1, OCA-B) (human;human, UniProt P09086;Q16633 175-386;1-256, |); experiment: as above; settings: protein: recombinant;recombinant; copies: 1;1; dsDNA, one strand shown
# T2 sequence 1: T1 sequence
# T2 sequence 2: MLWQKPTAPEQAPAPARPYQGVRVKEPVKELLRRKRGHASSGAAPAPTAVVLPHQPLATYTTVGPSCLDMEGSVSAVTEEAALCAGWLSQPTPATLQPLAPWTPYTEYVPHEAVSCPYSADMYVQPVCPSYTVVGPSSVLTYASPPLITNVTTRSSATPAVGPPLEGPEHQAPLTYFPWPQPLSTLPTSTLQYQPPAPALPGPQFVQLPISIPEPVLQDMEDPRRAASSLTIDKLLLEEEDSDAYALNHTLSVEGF
# Summary of the method: as §1
Sequence,binding signal (POU1 (OCT1 POU domain)),binding signal (POU2 (OCT2 POU domain)),binding signal [1],binding signal [2]
ATCAGAAT,0.085 % of ANNNNAAN 8-mers,0.116 % of ANNNNAAN 8-mers,0.0777 % of ANNNNAAN 8-mers,0.0784 % of ANNNNAAN 8-mers
ATAAAAAC,0.066 % of ANNNNAAN 8-mers,0.0633 % of ANNNNAAN 8-mers,0.0562 % of ANNNNAAN 8-mers,0.0495 % of ANNNNAAN 8-mers
AGTCTAAC,0.021 % of ANNNNAAN 8-mers,0.0207 % of ANNNNAAN 8-mers,0.0199 % of ANNNNAAN 8-mers,0.0231 % of ANNNNAAN 8-mers
ATTAGAAA,0.0995 % of ANNNNAAN 8-mers,0.106 % of ANNNNAAN 8-mers,0.0738 % of ANNNNAAN 8-mers,0.0892 % of ANNNNAAN 8-mers
AGGTAAAC,0.0534 % of ANNNNAAN 8-mers,0.0558 % of ANNNNAAN 8-mers,0.0792 % of ANNNNAAN 8-mers,0.0537 % of ANNNNAAN 8-mers
AAATAAAT,0.261 % of ANNNNAAN 8-mers,0.275 % of ANNNNAAN 8-mers,0.232 % of ANNNNAAN 8-mers,0.22 % of ANNNNAAN 8-mers
ATCCAAAC,0.0233 % of ANNNNAAN 8-mers,0.0178 % of ANNNNAAN 8-mers,0.0343 % of ANNNNAAN 8-mers,0.0264 % of ANNNNAAN 8-mers
ATCTCAAA,0.0435 % of ANNNNAAN 8-mers,0.0443 % of ANNNNAAN 8-mers,0.0574 % of ANNNNAAN 8-mers,0.038 % of ANNNNAAN 8-mers
AATAAAAC,0.0751 % of ANNNNAAN 8-mers,0.0967 % of ANNNNAAN 8-mers,0.0757 % of ANNNNAAN 8-mers,0.0726 % of ANNNNAAN 8-mers
ACGCTAAT,0.108 % of ANNNNAAN 8-mers,0.14 % of ANNNNAAN 8-mers,0.046 % of ANNNNAAN 8-mers,0.0611 % of ANNNNAAN 8-mers
ACGCAAAT,0.564 % of ANNNNAAN 8-mers,0.409 % of ANNNNAAN 8-mers,1.27 % of ANNNNAAN 8-mers,1.38 % of ANNNNAAN 8-mers
AACTCAAT,0.0378 % of ANNNNAAN 8-mers,0.0437 % of ANNNNAAN 8-mers,0.0289 % of ANNNNAAN 8-mers,0.0314 % of ANNNNAAN 8-mers
AGCATAAT,0.269 % of ANNNNAAN 8-mers,0.277 % of ANNNNAAN 8-mers,0.0757 % of ANNNNAAN 8-mers,0.106 % of ANNNNAAN 8-mers
AGCGAAAT,0.0526 % of ANNNNAAN 8-mers,0.0627 % of ANNNNAAN 8-mers,0.0492 % of ANNNNAAN 8-mers,0.0619 % of ANNNNAAN 8-mers
AATGGAAC,0.0439 % of ANNNNAAN 8-mers,0.0466 % of ANNNNAAN 8-mers,0.0449 % of ANNNNAAN 8-mers,0.0528 % of ANNNNAAN 8-mers
AGTCTAAT,0.147 % of ANNNNAAN 8-mers,0.166 % of ANNNNAAN 8-mers,0.0761 % of ANNNNAAN 8-mers,0.0958 % of ANNNNAAN 8-mers

Sequence,binding signal (POU1 (OCT1 POU domain)),binding signal (POU2 (OCT2 POU domain)),binding signal [1],binding signal [2]
ACTATAAT,0.0595 % of ANNNNAAN 8-mers,0.0748 % of ANNNNAAN 8-mers,0.0472 % of ANNNNAAN 8-mers,0.0388 % of ANNNNAAN 8-mers
ACTGGAAT,0.074 % of ANNNNAAN 8-mers,0.0765 % of ANNNNAAN 8-mers,0.0558 % of ANNNNAAN 8-mers,0.0817 % of ANNNNAAN 8-mers
AGGACAAC,0.0198 % of ANNNNAAN 8-mers,0.0305 % of ANNNNAAN 8-mers,0.0187 % of ANNNNAAN 8-mers,0.0206 % of ANNNNAAN 8-mers
AAATCAAA,0.133 % of ANNNNAAN 8-mers,0.117 % of ANNNNAAN 8-mers,0.194 % of ANNNNAAN 8-mers,0.136 % of ANNNNAAN 8-mers
ATTCGAAT,0.117 % of ANNNNAAN 8-mers,0.137 % of ANNNNAAN 8-mers,0.08 % of ANNNNAAN 8-mers,0.102 % of ANNNNAAN 8-mers
AGTGCAAG,0.0187 % of ANNNNAAN 8-mers,0.0311 % of ANNNNAAN 8-mers,0.0238 % of ANNNNAAN 8-mers,0.0264 % of ANNNNAAN 8-mers
ATATCAAA,0.0877 % of ANNNNAAN 8-mers,0.0806 % of ANNNNAAN 8-mers,0.0823 % of ANNNNAAN 8-mers,0.0726 % of ANNNNAAN 8-mers
AACTGAAA,0.0358 % of ANNNNAAN 8-mers,0.0386 % of ANNNNAAN 8-mers,0.0382 % of ANNNNAAN 8-mers,0.038 % of ANNNNAAN 8-mers
ATTTGAAA,0.142 % of ANNNNAAN 8-mers,0.0995 % of ANNNNAAN 8-mers,0.178 % of ANNNNAAN 8-mers,0.0933 % of ANNNNAAN 8-mers
ACGAAAAT,0.106 % of ANNNNAAN 8-mers,0.0949 % of ANNNNAAN 8-mers,0.139 % of ANNNNAAN 8-mers,0.0834 % of ANNNNAAN 8-mers
ATGATAAA,0.104 % of ANNNNAAN 8-mers,0.131 % of ANNNNAAN 8-mers,0.0644 % of ANNNNAAN 8-mers,0.0619 % of ANNNNAAN 8-mers
ACCAAAAG,0.0236 % of ANNNNAAN 8-mers,0.0196 % of ANNNNAAN 8-mers,0.0273 % of ANNNNAAN 8-mers,0.019 % of ANNNNAAN 8-mers
ACTTTAAC,0.032 % of ANNNNAAN 8-mers,0.0345 % of ANNNNAAN 8-mers,0.0304 % of ANNNNAAN 8-mers,0.0355 % of ANNNNAAN 8-mers
ATGGTAAA,0.182 % of ANNNNAAN 8-mers,0.191 % of ANNNNAAN 8-mers,0.105 % of ANNNNAAN 8-mers,0.106 % of ANNNNAAN 8-mers
ACTTAAAT,0.0767 % of ANNNNAAN 8-mers,0.11 % of ANNNNAAN 8-mers,0.0714 % of ANNNNAAN 8-mers,0.057 % of ANNNNAAN 8-mers
AGACGAAG,0.0198 % of ANNNNAAN 8-mers,0.019 % of ANNNNAAN 8-mers,0.0203 % of ANNNNAAN 8-mers,0.0272 % of ANNNNAAN 8-mers
